From PubChem BioAssay
Only a sample is shown.
aSyn 5UTR act = Activators via SNCA 5'UTR binding, MLPCN | alpha-synuclein 5'UTR reporter, activators screen | activity score, % (tested at 7.5 µM), hits read low | 7.1% of 300,000 active; in the data active = activity score below about -60%
* = called active by the depositor.

CCC(CC)NCc1c[nH]c2ccccc12 was read as aSyn 5UTR act -62*.
For CC(C)(C)C(=O)c1cn(CC(=O)NCc2ccco2)c2ccccc12 the results were aSyn 5UTR act -143*.
For CC(=O)O[C@@]12CO[C@@H]1C[C@@H](O)[C@@]1(C)C(=O)[C@H](O)C3=C(C)[C@@H](OC(=O)[C@H](O)[C@@H](NC(=O)c4ccccc4)c4ccccc4)C[C@@](O)([C@@H](OC(=O)c4ccccc4)C12)C3(C)C (stereo partly drawn) the results were aSyn 5UTR act 113.
`COc1ccc(OC)c(/C=N/OC(=O)Nc2ccc(Cl)cc2)c1` gave aSyn 5UTR act -63*.
`Fc1ccc(C(OCCN2CCN(CCCc3ccccc3)CC2)c2ccc(F)cc2)cc1` gave aSyn 5UTR act 106.
`CN1CCc2nc(SCC(=O)OC(C)(C)C)c(C#N)cc2C1` gave aSyn 5UTR act -281*.
Screening Cn1c(O)c(C(=N)COc2ccccc2)c(=O)n(C)c1=O returned aSyn 5UTR act -67*.
Cc1nn(CC(C)C)c(Cl)c1C(=O)NC1CCC(C)CC1 (stereo not drawn) was read as aSyn 5UTR act -123*.
Screening Nc1ccccc1C(=O)OCC(=O)N1CCc2ccccc21 returned aSyn 5UTR act -168*.
`CCC(=O)N1CC(=O)Nc2ccc(Br)cc2C1c1ccccc1` (stereo not drawn) gave aSyn 5UTR act -71*.
Screening C[C@]12CCC3C(CCC4=CC(O)CC[C@@]43/C=N/O)C1(O)CCC2C1=CC(=O)OC1 (stereo partly drawn) returned aSyn 5UTR act 113.
For CN(C(=O)Oc1ccc(C(C)(C)C)cc1)c1ccccc1 the results were aSyn 5UTR act -106*.
O=C(Nc1ccc2c(c1)OCO2)c1cn(Cc2ccc(F)cc2)nn1 was read as aSyn 5UTR act -76*.
Screening Nc1cc2nc3ccccc3nc2cc1N returned aSyn 5UTR act -64*.
For CN1C(=O)NC(=O)C(C)(C2=CCCCC2)C1=O (stereo not drawn) the results were aSyn 5UTR act -71*.
For COc1ccc(-c2cc(=NCC(=O)O)c3ccccc3o2)cc1 the results were aSyn 5UTR act -128*.
Screening C[C@@]1(CO)[C@H](O)CC[C@@]2(C)[C@H]1CC[C@H]1C[C@@H]3C[C@@]12CC[C@]3(O)CO returned aSyn 5UTR act 73.
Screening Cc1nc2ccccc2c(=O)n1-c1ccc(Br)cn1 returned aSyn 5UTR act -176*.
C/C=C(\C)C(=O)N[C@@H](c1ccccc1)[C@@H](O)C(=O)O[C@H]1C[C@@]2(O)[C@@H](OC(=O)c3ccccc3)C3[C@](C)(C(=O)[C@H](OC(C)=O)C(=C1C)C2(C)C)[C@H](O)C[C@H]1OC[C@@]31OC(C)=O (stereo partly drawn) was read as aSyn 5UTR act 110.
For CC12CC[C@H]3[C@@H](CCC4(O)C[C@H](O)CCC34/C=N/NC(=O)c3ccccc3F)C1(O)CCC2C1=CC(=O)OC1 (stereo partly drawn) the results were aSyn 5UTR act 64.
For CCN(CC)c1ccc(/C=C2\C(=O)NC(=S)N(C)C2=O)o1 the results were aSyn 5UTR act -115*.
`Cc1cc(N=Nc2ccccc2C)ccc1N` gave aSyn 5UTR act -103*.
CCC(C)C(=O)N[C@@H](c1ccccc1)[C@@H](O)C(=O)O[C@H]1C[C@@]2(O)[C@@H](OC(=O)c3ccccc3)C3[C@](C)(C(=O)[C@H](OC(C)=O)C(=C1C)C2(C)C)[C@@H](O)C[C@H]1OC[C@@]31OC(C)=O (stereo partly drawn) was read as aSyn 5UTR act 103.
For COc1ccc(C[C@H]2NC[C@H](O)[C@H]2OC(C)=O)cc1 the results were aSyn 5UTR act 112.
Screening C[C@@H]1C[C@H]2OC(=O)C3(CO3)[C@H]2[C@H](O)[C@]2(C)C(=O)C3OC3[C@@H]12 (stereo partly drawn) returned aSyn 5UTR act -63*.
For CCCCCn1c(=O)c(C(=O)NCc2ccncc2)c(O)c2ccccc21 the results were aSyn 5UTR act 65.
For CC(C)c1ccc(N2C(=O)NC(=O)/C(=C/C=C/c3ccco3)C2=O)cc1 the results were aSyn 5UTR act -130*.
Screening COc1ccc(CNCCc2c(C)[nH]c3ccc(OC(F)(F)F)cc23)c(OC)c1 returned aSyn 5UTR act 90.
For O=Cc1cn(Cc2ccc([N+](=O)[O-])cc2)c2ccccc12 the results were aSyn 5UTR act 72.
Screening CCN(CC)C(=O)c1ccc(NC(=O)Nc2ccccc2F)cc1 returned aSyn 5UTR act 59.
`COc1ccc(-c2nc3ccccc3c(=O)o2)cc1` gave aSyn 5UTR act -65*.
For C=C1C(=O)O[C@@H]2C[C@@H](C)[C@@H]3C=CC(=O)[C@@]3(C)[C@@H](O)[C@H]12 the results were aSyn 5UTR act 119.
Screening CC(Cc1ccccc1)N1Cc2ccccc2C1 (stereo not drawn) returned aSyn 5UTR act -65*.
For O=C(Nc1cccc(Cl)c1)OC1CN2CCC1CC2 (stereo not drawn) the results were aSyn 5UTR act -64*.
For Cc1cc(C)cc(N2C(=O)NC(=O)/C(=C\C=C\c3ccco3)C2=O)c1 the results were aSyn 5UTR act -116*.
N#CSCC(=O)N1c2ccccc2CCc2ccccc21 was read as aSyn 5UTR act -84*.
For Cc1cccc(-n2c(O)c(/C=C3/C(c4ccccc4)=Nc4ccccc43)c(=O)[nH]c2=O)c1 the results were aSyn 5UTR act -174*.
Screening Cc1cc(C(=O)CS(=O)c2ccc(F)cc2)cc(C)c1OC(=O)N(C)C (stereo not drawn) returned aSyn 5UTR act -68*.
